Compound activity from PubChem BioAssay.
Hits are enriched below; roughly 3.8% of the tested compounds scored in any of these assays.
tim10-1 inh = tim10-1 yeast growth inhibition; S. cerevisiae tim10-1 ts strain growth, BacTiter-Glo, 24 h; 330,000 tested, 2.2% active; inhibition, % at 20 µM; AID 463190;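 active = inhibition of at least 40%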;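 note: mutant grown at 25 °C; 0% = DMSO wells with yeast and 100% = wells holding no yeast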
tim23-1 inh = tim23-1 yeast growth inhibition. 330,000 tested, 1.3% active. AID 463212. S. cerevisiae tim23-1 growth, BacTiter-Glo luminescence, 24 h. inhibition, % at 20 µM;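 active = growth inhibition of the mutant yeast at or above 50%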;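 note: temperature-sensitive mutant grown at 25 °C; plate controls were DMSO-treated mutant yeast for no effect and medium wells lacking yeast for full effect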
TIM10 inh = TIM10 yeast growth inhibition; S. cerevisiae TIM10 strain growth, BacTiter-Glo luminescence, 24 h; inhibition, % at 10 µM; 330,000 tested, 1.4% active; AID 463195;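 active = inhibition of 40% or more at the single tested concentration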;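 note: wild-type TIM10 isogenic control strain grown at permissive 25 °C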
PfHsp90 yeast 2 = inhibits growth of yeast expressing Plasmodium falciparum Hsp90; S. cerevisiae expressing PfHsp90, BacTiter-Glo ATP, 48 h; yeast lacking PDR1 and PDR3 efflux regulators; inhibition, % at 9.4 µM; 310,000 tested, 0.32% active;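 active = every replicate shows inhibition above about 80%, whatever the replicate mean, limit read from the data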;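 note: 0% = DMSO neutral controls and 100% = 20 µM radicicol positive controls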
Beta2AR agonist = human beta-2 adrenergic receptor agonism by FAP. P07550. Am2.2-beta2AR cells, FAP receptor internalization, flow cytometry. response, % (concentration not given with the values). 340,000 tested, 0.43% active. AID 504454;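 active = response above a set limit, near 3 SD of response in nonfluorescent compounds, cut at about 42% in these data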
Target sequence (P07550 whole entry, looked up): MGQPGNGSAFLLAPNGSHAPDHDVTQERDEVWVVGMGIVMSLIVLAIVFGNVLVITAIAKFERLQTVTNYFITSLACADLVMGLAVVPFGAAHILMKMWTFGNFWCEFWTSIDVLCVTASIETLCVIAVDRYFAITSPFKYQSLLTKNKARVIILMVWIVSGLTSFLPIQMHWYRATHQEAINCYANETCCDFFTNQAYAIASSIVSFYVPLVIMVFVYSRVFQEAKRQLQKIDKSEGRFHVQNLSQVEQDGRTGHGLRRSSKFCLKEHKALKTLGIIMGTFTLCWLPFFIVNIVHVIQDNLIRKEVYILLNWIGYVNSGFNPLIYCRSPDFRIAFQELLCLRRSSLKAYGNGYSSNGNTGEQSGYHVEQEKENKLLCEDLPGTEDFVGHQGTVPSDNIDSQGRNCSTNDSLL
Starred values were filed as active, the others as inactive; i = inactive; ? = inconclusive; . = no result shown.

SMILES	tim10-1 inh	tim23-1 inh	TIM10 inh	PfHsp90 yeast 2	Beta2AR agonist
COCCCN(C(=O)Nc1ccc(C)c(C)c1)C(C)c1ccccn1 (stereo not given)	25	15	-2	20	0
COc1ccccc1-c1cccc([C@@H]2C[C@H]3[C@H](CON3C)CN2C(=O)CCc2ccccc2)c1	.	.	.	-22	-2
Cc1ccc(/C=C2\CCCC3=C2NC(=S)NC3c2ccc(C)cc2)cc1 (stereo not given)	33	19	10	13	7
CCCc1ccc(C2=Nn3c(nnc3C(C)C)SC2)cc1	9	46	34	12	66*
Cc1ccc(C)c(CSc2nnc(-c3cccs3)n2Cc2ccco2)c1	28	45	18	1	67*
CC1(C)C(=O)C=CC(=O)C(C)(C)C(=O)C=CC(=O)C(C)(C)C2=CC=C(O2)C(C)(C)C(=O)C=CC1=O	.	.	.	8	62*
Cc1cn(-c2cc(NC(=O)c3ccc(C)c(NC(=O)c4cccc(-c5cn[nH]c(=O)c5)c4)c3)cc(C(F)(F)F)c2)cn1	0	7	6	-24	78*
CN(C)/C=C/C(=O)c1ccc2noc(-c3cccc(F)c3)c2c1	26	19	-2	107*	3
COC(=O)N/N=C/c1cccs1	-5	4	0	-1	-1
CCc1cccc(NC(=O)C2CCCN2S(=O)(=O)c2ccccc2C(F)(F)F)c1 (stereo not given)	25	16	4	-17	-7
CCOC(=O)C1=C(N)Oc2ccc3ccccc3c2C1c1cccc(O)c1 (stereo not given)	-56	26	5	29	1
COc1ccc(/C=N\NC(=O)c2ccccc2[N+](=O)[O-])cc1COc1c(F)c(F)c(F)c(F)c1F	4	15	-1	-18	53*
O=C(N/N=C/c1ccc(O)cc1O)NC12CC3CC(CC(C3)C1)C2	2	1	-8	11	44*
COc1cc2c3c(n(C)c(=O)c2cc1OC)-c1cc2c(cc1C3=O)OCO2	.	.	.	-58	-7
CC1CCCN(C(=O)CCNS(=O)(=O)c2ccc3c(c2)c(=O)n(C)c(=O)n3C)C1 (stereo not given)	-10	1	0	-2	4
Oc1ccc(Cl)c2cccnc12	.	.	.	108*	9
Cc1cc(C)c(S(=O)(=O)/N=C2/C=C(Sc3ncn[nH]3)C(=O)c3ccccc32)cc1C	.	.	.	16	49*
CCC1=NN2C(=N)/C(=C\c3cccn3-c3ccc(C)cc3C)C(=O)N=C2S1	31	41	34	94*	-1
O=C1C=CC(=O)c2c(O)c(N3CCN(CCO)CC3)c(Cl)c(O)c21	.	.	.	21	100*
Cc1ccccc1CSCCNC(=O)c1ccccc1	18	9	-14	-9	3
O=C(COc1ccc(Br)cc1)NNC(=O)c1cc(S(=O)(=O)N2CCOCC2)ccc1Cl	.	.	.	18	12
O=C(NCCO)C(=O)c1c(-c2ccc(Cl)cc2)cc2ccccn12	11	2	-5	-6	0
CC(C)(C)c1ccc(/C=N/N2C(=O)CSC2=S)cc1	18	34	19	-7	65*
O=C1C(=C(I)I)c2ccccc2-c2ccccc21	.	.	.	106*	76*
O=S(=O)(/C=C/c1ccccc1)NC1CCCCCC1	-30	13	-137	99*	1
SMILES	tim10-1 inh	tim23-1 inh	TIM10 inh	PfHsp90 yeast 2	Beta2AR agonist
CC(NC(=O)c1ccc(Br)cc1)c1ccc2c(c1)CCCC2 (stereo not given)	1	-17	-37	105*	-17
Cc1ccc2nc(-c3ccc(NS(C)(=O)=O)cc3)cc(-c3ccccc3)c2c1	39	35	29	137*	4
C/C(=N/NC(=O)c1cnccn1)c1ccncc1	-18	-14	-3	-27	-1
CCCCCCCC(=O)NNC(=O)c1c(O)c2ccccc2n(CCC)c1=O	-9	17	-4	25	-3
COc1ccc(-c2cc(C(F)F)n3ncc(C(=O)n4ccnc4C)c3n2)cc1	32	33	18	11	48*
CCOc1cc(Br)cc(/C=N/NC(=O)c2cccnc2)c1O	-3	44	-28	8	5
CCn1cc(/C=C(\NC(=O)c2ccc(OC)c(OC)c2)C(=O)NCCCN2CCOCC2)c2ccccc21	-7	-2	4	4	0
Cc1cnc(NC(=O)c2ccc3c(c2)OCCO3)s1	-24	18	6	10	-13
CCN(CC)S(=O)(=O)c1cc(NC(=O)Cn2ncc(Cl)c(Cl)c2=O)ccc1C	7	-6	-14	7	46*
CCCC(=O)NC(c1ccc2c(c1)OCO2)c1cc(Cl)c2cccnc2c1O (stereo not given)	34	43	-16	99*	13
Cc1ccc(C(=O)ONC(=O)c2ccc(Cl)cc2)cc1[N+](=O)[O-]	10	20	17	108*	7
CN1C/C(=C/c2cccnc2)C(=O)/C(=C/c2cccnc2)C1	.	.	.	27	43*
O=C(Nc1ccc(S(=O)(=O)Nc2nccs2)cc1)c1nn(-c2ccccc2)ccc1=O	-1	-10	0	-18	58*
O=C(Nc1cc(Cl)cc(Cl)c1)c1cnn2cccnc12	15	-3	3	12	0
O=C(c1cc2ccccn2n1)N1CCN(c2cccc(C(F)(F)F)c2)CC1	22	26	9	-19	-2
CN1/C(=C/C(=O)c2nc(S(C)(=O)=O)ncc2Cl)C(C)(C)c2ccccc21	28	49	10	-68	48*
CC(C)Cc1cc(C(=O)N2N=C(C(F)F)CC2(O)C(F)F)c2ccccc2n1 (stereo not given)	22	18	4	.	-6
NC(=O)c1cccc(-c2cnc(N)c(C(=O)c3cccnc3)n2)c1	.	.	.	8	2
COc1ccc(-c2sc3ccccc3c2-c2ccc(O)cc2)cc1	-11	35	35	?	23
Cc1cccc(OCC(=O)Nc2ccc3c(c2)nc(CCN2CCN(c4ccccn4)CC2)n3C)c1	19	7	4	27	17
N#CC(C#N)=Cc1cn(-c2ncc(C(F)(F)F)cc2Cl)c2ccccc12	11	17	11	.	66*
O=C(O)c1ccc(S(=O)(=O)NCC2CCCO2)cc1 (stereo not given)	11	16	-2	7	-6
O=C(c1ccccc1)c1cc(Cl)ccc1N1C(=O)C=CC1=O	.	.	.	107*	43*
COc1ccc(C(C(=O)NC2CCCCC2)N(C(=O)CCl)c2cccc(Cl)c2)cc1 (stereo not given)	.	.	.	6	42*
Cc1ccc(NC(=O)C2=C(c3ccccc3)S(=O)(=O)CCS2(=O)=O)cc1	36	26	39	19	53*
CCc1cc(SC#N)cc(C)c1NC(=O)CCl	-19	-40	-32	2	47*
COc1ccccc1NS(=O)(=O)c1ccc(C)c(C(=O)N2CCN(c3ccc(O)cc3)CC2)c1	-11	4	3	2	-3
CCCn1c(NC(=O)c2cccc(C)c2C)nc2ccccc21	20	24	30	-32	-11
CC(=NNC(=S)Nc1cccc(C)c1)c1ccccn1	.	.	.	112*	4
COc1ccc(C2=CC3=C(Br)C(=O)C(C)(OC(=O)c4cccs4)C(=O)C3=CO2)cc1 (stereo not given)	20	-4	-6	107*	-1
